Drawing on PubChem BioAssay AID1851 (National Center for Advancing Translational Sciences (NCATS), 2009), this text covers AC50 and activity, negative = inhibition for 29 compounds.

Out of some 16,000 compounds screened, about 5,800 (36%) were called active. Roughly 23% stayed inconclusive and do not appear here. The list shows a part of the results. Values without a mark were called inactive. The call rests on the fitted dose curve; in most records, active means well fitted curve in the direction sought with a large enough effect; inconclusive means small, poorly fitted or top-dose-only effect, or effect the other way; inactive means no such curve, though single readings can be large or run the other way.
On the % scale 0 is the no-effect control and ±100 the full control effect.

In this assay the target is Cytochrome P450 2C19 (Homo sapiens) (UniProt P33261). The experiment in a line: Cytochrome panel assay with activity outcomes. As to conditions: recombinant CYP, pro-luciferin dealkylation, luminescence, p450-cyp2c19; series mostly up to 57.1 µM.
Cytochrome P450 2C19 (Homo sapiens), sequence (P33261 whole entry, looked up): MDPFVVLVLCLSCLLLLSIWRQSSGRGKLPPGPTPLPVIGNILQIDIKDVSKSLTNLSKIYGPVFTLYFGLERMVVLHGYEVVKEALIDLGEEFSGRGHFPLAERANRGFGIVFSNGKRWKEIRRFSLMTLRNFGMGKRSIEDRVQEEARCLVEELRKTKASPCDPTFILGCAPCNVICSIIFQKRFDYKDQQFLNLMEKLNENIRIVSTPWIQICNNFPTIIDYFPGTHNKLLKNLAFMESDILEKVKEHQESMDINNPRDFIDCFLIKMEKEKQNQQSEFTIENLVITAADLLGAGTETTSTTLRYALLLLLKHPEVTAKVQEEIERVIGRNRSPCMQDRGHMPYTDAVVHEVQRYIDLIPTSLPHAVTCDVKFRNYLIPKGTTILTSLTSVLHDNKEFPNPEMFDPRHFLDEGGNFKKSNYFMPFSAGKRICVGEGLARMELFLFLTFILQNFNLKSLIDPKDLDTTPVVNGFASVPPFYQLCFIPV
By AC50 is commonly meant the midpoint of the concentration-response curve, whichever way the signal moves. With `O=C(COc1cccc2ccccc12)N1c2ccccc2CCc2ccccc21`, the AC50 is 0.447 µM (active).
Turning to `CCN(CC)CCOc1ccc2nc(N(C)C)sc2c1`, the AC50 result is “inactive”.
On to `Cc1nn(C)cc1C(C(=O)NC1CCCCC1)N(C(=O)Cc1cccs1)c1ccc(C(C)C)cc1` (centres undefined), for which the AC50 was 7.94 µM (active).
For `Cc1ccccc1Cn1nc(C)c(NC(=O)c2sc3ccccc3c2Cl)c1C`, the AC50 is 14.1 µM (active).
Consider `Cc1cnc(CNc2ccnc(-c3cccnc3)n2)cn1`, for which the AC50 result was “inactive”.
On to `O=Nc1c(O)n(Cc2ccc(Cl)c(Cl)c2)c2ccccc12`, for which the AC50 is 0.891 µM (active).
Consider `Cc1cccc(NC(=O)CSc2nc3ccccc3c3nc(CCc4c(C)n[nH]c4C)nn23)c1`, for which the AC50 was 7.94 µM (active).
Same read-out and setting: the result for `CC[C@]1(O)C[C@@H]2CN(CCc3c([nH]c4ccccc34)[C@](C(=O)OC)(c3cc4c(cc3OC)N(C=O)[C@H]3[C@@](O)(C(=O)OC)[C@H](C(=O)OC)[C@@]5(CC)C=CCN6CC[C@]43[C@H]65)C2)C1` reads “inactive”; that for `CCCCCCc1nc2ccccc2c(=O)n1NC(=O)c1c(O)c2c(n(CC(C)C)c1=O)CCCC2`, 5.62 µM (active).
For the compound `Cc1ccc(C(=O)/C=C/c2c[nH]c3ccccc23)cc1`, the AC50 is 3.55 µM (active).
Same read-out and setting: the result for `COc1ccc(Nc2ncc(C(=O)N3CCN(Cc4ccccc4)CC3)c3ccccc23)cc1` reads 2 µM (active); that for `Cc1cc(F)ccc1S(=O)(=O)Nc1ccccc1C(=O)Nc1ccccc1N1CCOCC1`, 1.58 µM (active).
Same read-out and setting: the result for `CCOC(=O)C(CC)(CC)C(=O)/C=C/c1ccc(Br)cc1` reads 2.82 µM (active).
Turning to `Cc1ccc(NC(=O)/C(=C\c2ccc3c(c2)OCO3)NC(=O)c2ccco2)cc1`, the AC50 result was “inactive”.
`C#CCN(C)Cc1ccccc1`: the AC50 entry was “inactive”.
On the same count and under the same terms, the result for `Nc1ccc2c3c(cccc13)C(=O)NC2=O` reads “inactive”.
In the case of `CN1CCN(c2ncc3nc(-c4cccs4)c(=O)n(CCc4ccccc4)c3n2)CC1`, the AC50 entry is “inactive”.
On the same count and under the same terms, the result for `N#Cc1cccc(NC(=O)N2CC[C@@]3(CCCN(C(=O)c4ccncc4)C3)C2)c1` reads “inactive”.
The same measure, in the same setting: the result for `Cc1cc(-c2ccccc2)nnc1NCCN1CCOCC1` reads “inactive”; that for `COc1cccc(Nc2nc(-c3ccc(O)cc3)cs2)c1`, 2.51 µM (active); that for `CC(C)C(NC(=O)OCc1ccccc1)C(=O)O` (centres undefined), “inactive”.
Turning to `CNC(=S)NNC(=O)c1sccc1OCc1ccc(C)cc1`, the AC50 was 5.01 µM (active).
As to `CN(C)C[C@H]1CCC[C@@H](CN(C)C)C1=O`, the activity, negative = inhibition was 19.2% [at 11.4 µM].
Consider `CC(C)=CCC/C(C)=C/CO/N=C1/C[C@@H](O)[C@@H](O)[C@@H]2[C@@H]3C(=O)N(C4CCCCC4)C(=O)[C@H]3CC[C@H]12`, for which the activity, negative = inhibition is -23.1% [at 11.4 µM].
As for `CCN(CC)CCOC(=O)C(c1ccccc1)c1ccccc1`, the activity, negative = inhibition was -12.6% [at 25.6 µM].
As for `CC(=O)Nc1ccc(NC(=O)C/C(C)=N/NC(=O)C(=O)N2CCCC2)cc1`, the AC50 result was “inactive”.
On to `O=C(CSc1nccn1-c1ccccc1)c1ccc(Cl)cc1`, for which the AC50 is 0.447 µM (active).
The same measure, in the same setting: the result for `CCOC(=O)c1ccc(Nc2nc(C(=O)OCC)nc3ccccc23)cc1` reads 1.41 µM (active); that for `COc1ccc(-n2cnnc2)cc1`, “inactive”.
